Rows were chosen to be rich in hits. Some 7.3% of all compounds tested hit in one or more screens of this group.
ELG1 genotoxic: induces genotoxicity in HEK293T cells with luciferase-tagged ELG1 | Potency, µM (titrated, usually from 46 µM), hits mostly activators | 330,000 compounds, 1.3% hits | HEK293T ELG1-luciferase reporter, luminescence, 16 h; note: nearly all actives have a fitted effect of over 60% in size
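Genotoxicity was scored as increased ELG1-luciferase reporter signal, measured by ONE-Glo luminescence (30 min, room temperature). Compound or vehicle exposure of the HEK293T reporter cells lasted 16 hr at 37°C.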
Rab9 promoter act: activates the Rab9 promoter | Huh7 Rab9 promoter-luciferase reporter, luminescence, 24 h | Potency, µM (titrated, usually from 9.22 µM), usual class: activators | 320,000 compounds, 2.8% hits | AID 485297; note: nearly all actives have a fitted effect of over 60% in size
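Promoter activation is measured as luciferase luminescence in Huh7 cells stably transfected with a Rab9 promoter–luciferase construct, following 24 h compound exposure at 37 °C and 10 min reagent incubation at ambient temperature.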
FLuc counter: counter-screen for miR-21 project: firefly luciferase inhibitors or activators; purified FLuc, Km substrates, luminescence inhibition; Potency, µM (doses to about 57.5 µM), usual class: inhibitors; 360,000 compounds, 6.9% hits; AID 588342; note: nearly all actives have a fitted effect of over 55% in size
Target sequence (P08659 whole entry, looked up): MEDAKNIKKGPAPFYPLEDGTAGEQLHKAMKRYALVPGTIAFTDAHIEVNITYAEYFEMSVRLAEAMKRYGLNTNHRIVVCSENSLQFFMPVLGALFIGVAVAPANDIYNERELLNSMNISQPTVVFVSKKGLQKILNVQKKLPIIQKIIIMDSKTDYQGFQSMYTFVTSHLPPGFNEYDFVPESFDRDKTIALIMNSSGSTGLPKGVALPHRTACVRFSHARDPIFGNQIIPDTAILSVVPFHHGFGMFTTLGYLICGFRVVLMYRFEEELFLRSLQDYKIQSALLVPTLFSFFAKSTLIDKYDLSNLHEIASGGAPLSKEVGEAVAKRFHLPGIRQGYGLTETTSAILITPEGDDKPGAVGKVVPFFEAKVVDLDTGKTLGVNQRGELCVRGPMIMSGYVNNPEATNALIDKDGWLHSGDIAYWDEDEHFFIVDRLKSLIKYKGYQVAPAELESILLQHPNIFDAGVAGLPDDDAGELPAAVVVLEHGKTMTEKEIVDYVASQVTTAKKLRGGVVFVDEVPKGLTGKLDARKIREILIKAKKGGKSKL
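Biochemical qHTS of compounds, final roughly 60 µM downward over six points, against 10 nM purified firefly luciferase using Km concentrations of substrates (10 uM D-luciferin, 10 uM ATP) in Tris acetate pH 7.5 buffer; luminescence output.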
Luc counter: Kinase-Glo luciferase inhibition (counter-screen); 200,000 compounds, 0.28% hits; Kinase-Glo luciferase, ATP luminescence, 8 min; Potency, µM (titrated, usually from 38.3 µM), most hits filed as inhibitors; note: nearly all actives have a fitted effect of over 60% in size
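Kinase-Glo luciferase light output from ATP and luciferin was measured with 10 uM ATP, within the enzyme's linear range. Buffer: 50 mM imidazole pH 7.2, 50 mM KCl, 7 mM MgCl2, 0.01% Tween 20, 0.05% BSA; luminescence read after 8 min at ambient temperature.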
SMN2 splice up: enhancers of SMN2 splice variant expression; Potency, µM (series often up to 46.1 µM), most hits filed as activators; AID 1458; HEK293 SMN2-luciferase splicing reporter, luminescence, 30-36 h; 210,000 compounds, 2.8% hits; note: nearly all actives have a fitted effect of over 55% in size
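qHTS luciferase splicing reporter: luminescence rises when SMN2 exon 7 is included in transfected HEK293 cells. Compound exposure lasted 30-36 h at 37C, with 4.5 mM final sodium butyrate as control, followed by a ONE-Glo read.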
NPC1 prom act: activates the NPC1 promoter | Huh7 NPC1 promoter luciferase reporter, 24 h | 320,000 compounds, 2.4% hits | AID 485313 | Potency, µM (top dose mostly 9.22 µM), usual class: activators; note: nearly all actives have a fitted effect of over 60% in size
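Huh7 cells stably carrying NPC1 promoter–luciferase, plated in Opti-MEM with 10% FBS for 2 h, were exposed to compound in DMSO for 24 h at 37 °C; luciferase reagent was added for 10 min and luminescence read.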
A number is an active result; n = inactive; u = inconclusive; x = no result shown; [ ] = remark or other dose. Calls come from the whole dose curve; as a rule, active = well fitted curve in the direction sought with a large enough effect; inconclusive = small, poorly fitted or top-dose-only effect, or another doubt; inactive = no such curve, though single readings can be large; an effect the other way counts as inactive or inconclusive.

SMILES | ELG1 genotoxic | Rab9 promoter act | FLuc counter | Luc counter | SMN2 splice up | NPC1 prom act
O=C(O)CNC(=O)/C=C/c1ccc(Cl)cc1Cl | n | n | 24µM | n | n | n
Cc1ccc(NC(=O)Cn2c(=O)c3ccc(Cl)cc3n3nncc23)cc1 | x | x | n | x | n | x
Cc1cc(/C=N/NC(=O)c2ccc(O)cc2)c(C)n1C1CC1 | n | n | u | n | n | n
Cc1ccc(OC(=O)c2sc3ncn(C)c(=O)c3c2C)cc1 | n | 2.8µM | u | n | n | 2.8µM
Cc1ccc2cc(CN(C(=O)c3cccc(Cl)c3)c3ccccc3)c(=O)[nH]c2c1 | x | x | n | x | n | x
CCOc1ccc(NC(=O)CSc2ncn[nH]2)cc1 | n | n | u | x | n | n
Cc1ccc(CN2C(=O)C(=O)c3cc(Br)cc(C)c32)cc1 | x | x | u | x | n | x
CCN(CC)S(=O)(=O)c1cccc(NC(=O)/C=C/c2ccc([N+](=O)[O-])cc2)c1 | n | n | n | n | n | n
COC(=O)c1ccc2nc(Nc3nc4c(F)cc(F)cc4s3)sc2c1 | u | n | 5.4µM | n | n | n
Cn1cc(C(=O)N/N=C/c2cccs2)c2ccccc21 | u | u | 15µM | n | 22µM | u
CCOC(=O)CSc1nc2cc(OC)c(OC)cc2c2nc(-c3ccccc3)nn12 | x | x | n | x | n | x
O=C(Nc1nc2c(F)cccc2s1)c1ccco1 | 7.3µM | 1.1µM | 4.8µM | x | x | 1.1µM
Cn1c(NC(=O)c2cccc(Cn3cc(Cl)cn3)c2)nc2ccccc21 | 10µM | 2.2µM | 19µM | n | 13µM | 2.2µM
c1ccc(-c2nc(NCc3ccco3)c3ccccc3n2)nc1 | n | n | n | n | n | n
COc1ccc(C(=O)Nc2nc(-c3ccccc3)c(C(C)=O)s2)c(OC)c1 | u | u | 0.85µM | n | n | n
Cc1cc(C(=O)COc2ccccc2C(N)=O)c(C)n1C1CC1 | n | u | 15µM | n | n | n
COC(=O)CSc1nc2ccccc2o1 | n | n | u | n | n | n
Cc1nn(C)c2c1c(C(F)(F)F)cc(=O)n2CC(=O)N1CCCCC1 | x | x | n | x | x | x
COc1ccccc1CCNC(=O)Cc1c(C)c2cc(Cl)c(O)cc2oc1=O | x | x | n | x | n | x
CCC(=O)Nc1cccc(C(=O)/C=C/c2ccc(F)cc2)c1 | n | n | 15µM | n | n | n
CCc1ccc2oc(C(=O)Nc3cccnc3)c(C)c2c1 | 4.11µM | 3.98µM | 2.13µM | x | x | u
CC(/C=N/NC(=O)c1cccnc1)=C\c1ccco1 | n | u | n[2.3 µM] | n | u | n
O=C1c2ccccc2[C@@H]([C@@H]2c3ccccc3C(=O)c3cc(Br)ccc32)c2ccc(Br)cc21 | x | x | x | n[7.66 µM] | n[9.22 µM] | x
COc1cc(OC)cc(C(=O)NCC(=O)Nc2ccc(-c3ccccc3)cc2)c1 | u | n | 15µM | x | x | n
CCCCCNc1nc2c(-c3ccccc3)nnn2c2ccccc12 | x | x | n | x | n | x
SMILES | ELG1 genotoxic | Rab9 promoter act | FLuc counter | Luc counter | SMN2 splice up | NPC1 prom act
Cc1ccc(/C=C/c2nc3ccccc3s2)s1 | 0.52µM | u | 0.3µM | u | n | n
CCCCc1nc2cc(C(=O)N3CCCCC3C(=O)OC)ccc2o1 (centres undefined) | u | 2.82µM | 15.1µM | x | x | u
CCC(=O)Nc1nnc(S(=O)(=O)N(C)c2ccccc2)s1 | n | n | n | x | x | n
COc1ccc(CN2C(=O)c3ccccc3C(/C=N\OCc3ccc(C)cc3)C2=O)cc1 (centres undefined) | n | n | 17µM | n | n | n
Cn1cc(CNC(=O)c2ccc3nc(Cc4ccccc4F)oc3c2)cn1 | u | u | 23.9µM | x | x | 2.82µM
Cc1ccc(CC(=O)Nc2ncc([N+](=O)[O-])s2)cc1 | n | u | 15.1µM | n | 12.6µM | u
O=C1C2C3C=CC(C4CC34)C2C(=O)N1/N=C/c1c[nH]c2ccccc12 (centres undefined) | n | 2µM | 1.9µM | x | x | 4µM
CCCS(=O)(=O)c1ncc(Cl)c(C(=O)N(Cc2ccccc2)Cc2ccco2)n1 | x | x | n | x | n | x
Cc1cccc2sc(NNC(=O)c3cc(=O)c4ccccc4o3)nc12 | u | u | 4.8µM | x | x | u
CCCN1CCN(C(=O)c2ccccc2-c2nc3ccccc3s2)CC1 | n | n | n | n | n | n
CCOc1ccc(Nc2oc(-c3ccc(Cl)cc3)nc2C#N)cc1 | u | n | u | n | u | n
CCCCNC(=O)CN1C(=O)c2cccc(N)c2C1=O | n | n | n | n | n | n
O=C(OCc1nc2ccccc2s1)c1cccs1 | x | x | 2.7µM | n | u | x
COc1cc(C(=O)NC2CC(=O)N(c3cccc(F)c3)C2)cc(OC)c1OC (centres undefined) | x | x | n | x | x | x
COc1ccc(NC2=NCCCCC2)cc1 | n | n | n | x | x | n
O=c1[nH]c(-c2ccccn2)nc2sc(-c3ccccc3)cc12 | 7.3µM | u | 2.13µM | n | 8.91µM | 3.55µM
Oc1[nH]c2ccccc2c1N=Nc1c(F)c(F)c(C(F)(F)F)c(F)c1F | n | n | n | x | x | n
O=C(NCc1nc2ccccc2[nH]1)C1CCCCC1 | n | n | n | n | n | n
Oc1c(C=Nc2cccnc2)sc2ccccc12 | u | n | 1.9µM | u | n | n
Cc1oc2ccc(O)c(CN3CCCC3)c2c1C(=O)Nc1cccc(Cl)c1C | x | x | n | x | n | x
COc1ccc(N(C(=O)c2cccc(C)c2)S(=O)(=O)c2ccc3c(c2)n(C)c(=O)n3C)cc1 | x | x | n | x | n | x
CCOC(=O)Cc1csc(NC(=O)/C=C/c2ccccc2Cl)n1 | n | u | 1.2µM | x | x | u
Cc1ccccc1CNC(=O)c1cccc(NC(=O)N2CCSc3ncccc32)c1 | x | x | n | x | x | x
Cn1c(Cl)c(/C=N/OC(=O)c2ccc(Cl)cc2)c2ccccc21 | n | n | 3.4µM | n | n | n
N#Cc1c(N)n(-c2cccc(Cl)c2)c2nc3ccccc3nc12 | x | x | n | x | n | x
SMILES | ELG1 genotoxic | Rab9 promoter act | FLuc counter | Luc counter | SMN2 splice up | NPC1 prom act
COc1ccc(-c2cc3ccc(OCC(=O)NCC4CCC(C(=O)O)CC4)cc3oc2=O)cc1 (centres undefined) | u | 4.47µM | 0.953µM | x | x | 3.16µM
NC(=O)c1c(NC(=O)c2ccncc2)sc2c1CCCCCC2 | n | n | 12µM | x | x | n
COc1ccc([C@]23Cc4cc(C#N)ccc4C(O2)c2c(c4ccc(OC)cc4oc2=O)O3)cc1 | x | n[1.84 µM] | n[11.5 µM] | x | x | n[1.84 µM]
O=C(O)c1ccccc1-c1ccccc1C(=O)Nc1cccc(-c2nc3ccccc3o2)c1 | n | n | 8.5µM | n | x | n
CCC(=O)c1ccc(OCC(=O)OCC(=O)c2cc(C)n(CC3CCCO3)c2C)cc1 (centres undefined) | n | n | n | x | x | n
Cc1cc(Cl)n2ncc(-c3ccccc3)c2n1 | u | u | 12µM | x | x | n
Cc1cc(C(=O)N/N=C/c2ccc(C)s2)n[nH]1 | u | 3.2µM | u | x | x | 4µM
Cc1ccc(/C=C2/C(=O)c3ccc(C(=O)O)cc3C2=O)o1 | n | n | 2.69µM | n | x | n
O=C(NN1C(=O)/C(=C/c2cc([N+](=O)[O-])ccc2O)SC1=S)c1ccccc1O | n | n | u | x | x | n
O=C1OC(Nc2nc3ccccc3s2)c2ccccc21 (centres undefined) | n | n | 10.7µM | n | n | n
O=c1c2ccccc2oc2cc(NCCCn3ccnc3)ccc12 | u | 0.71µM | 2.4µM | x | x | 1.1µM
O=c1ccc2[n+]([O-])c3ccc(O)cc3oc-2c1 | n | n | 15µM | x | x | n

High-throughput results (PubChem)
